Assay results taken from PubChem BioAssay (Tox21).
Values joined by “and” are separate entries in the source; they are usually repeats but may differ in a detail not shown here. Identical values can stand only once. Records with an inconclusive call do not appear. Where a call stands in place of a potency, no number is given. A structure can be active in one record and inactive in another. Active and inactive are the calls of the source. Unless noted, calls follow the shape of the dose curve; as a rule, active = well fitted curve in the direction sought with a large enough effect in the repeat runs; inconclusive = weak or mixed curves; inactive = no such curve, though single readings can be large; an effect the other way counts as inactive or inconclusive.

Experiments:
[1] = qHTS assay to identify small molecule antagonists of the sonic hedgehog signaling (Shh) pathway (AID 1259369; calls by dose curve; also: nearly all actives have a fitted effect of over 45% in size; also: potency is read from the fitted curve at half-maximal effect)
In short: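 Conditioned medium drives Shh signalling in 3T3Gli1-Luc cells; compounds in DMSO co-applied, 24hr at 37 C, then luciferase luminescence.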

[2] = qHTS assay to identify small molecule agonists of the androgen receptor (AR) signaling pathway in the presence of an antagonist - cell viability counter screen (AID 1259379); also: nearly all actives have a fitted effect of over 25% in size; also: potency is read from the fitted curve at half-maximal effect;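 as to activity change, negative = cytotoxicity: MDA-kb2 human breast cancer cells carrying an MMTV luciferase reporter; series mostly up to about 92 µM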
In short: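 A CellTiter-Fluor read-out measured viability of MDA-kb2 reporter cells (MMTV promoter with AR and GR response elements). Treatment: nilutamide 3.0uM final with compounds at 15 concentrations, 16 hr, 37C, 0% CO2.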

[3] = qHTS assay to identify small molecule agonists of the estrogen receptor beta (ER-beta) signaling pathway - cell viability counter screen (AID 1259380); also: nearly all actives have a fitted effect of over 30% in size; also: potency is read from the fitted curve at half-maximal effect
In short: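 Cells used were ER-beta-UAS-bla HEK293T in medium with 2% charcoal-stripped FBS. They were treated for 16 hr at 37C. Viability came from CellTiter-Glo luminescence.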

[4] = qHTS assay to identify small molecule antagonists of the estrogen receptor beta (ER-beta) signaling pathway - cell viability counter screen (AID 1259382); also: nearly all actives have a fitted effect of over 55% in size; also: potency is read from the fitted curve at half-maximal effect; as to activity change, negative = cytotoxicity: series mostly up to about 92 µM
In short: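 Agonist-stimulated (1nM E2) ER-beta-UAS-bla HEK293T cells are incubated with library compounds for 16 hr at 37C. Cell viability is then assessed in the reporter-assay wells by adding CellTiter-Glo and reading luminescence after 30 min.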

[5] = target: Estrogen receptor (Homo sapiens) (UniProt P03372); test: qHTS assay to identify small molecule agonists of the estrogen receptor alpha (ER-alpha) signaling pathway in the presence of an antagonist (AID 1259383; calls by dose curve; also: top concentration of the series differs between compounds; nearly all actives have a fitted effect of over 15% in size)
In short: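 Using VM7Luc4E2 cells seeded 24hr before treatment, antagonist ICI-182,780 (10.0nM final) was added, followed by compounds at 15 concentrations. Plates incubated 22hr; ONE-Glo luminescence quantified reporter activity.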

[6] = qHTS assay to identify small molecule agonists or antagonists of the thyroid stimulating hormone receptor (TSHR) signaling pathway - wild type cell line counter screen (AID 1259384; calls by dose curve)
In short: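 Wild-type HEK293 cells were plated 18 h at 37 C/5% CO2, pin-dosed with compound plus Ro20-1724 medium, held 30 min at room temperature, then given cAMP-d2 and anti-cAMP-cryptate; fluorescence was read after 1 h. Fifteen concentrations, triplicate.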

[7] = target: Thyrotropin receptor (Homo sapiens) (UniProt P16473); test: qHTS assay to identify small molecule antagonists of the thyroid stimulating hormone receptor (TSHR) signaling pathway (AID 1259385; calls by dose curve; also: nearly all actives have a fitted effect of over 20% in size)
In short: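 TSHR-HEK293 cells were plated and held 18 h at 37C/5% CO2, then given compound plus Ro20-1724 and stimulated with TSH at 1.5 ng/mL final. After 30 min at room temperature, cAMP was detected with cAMP-d2/anti-cAMP-cryptate (1 h) by fluorescence.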

[8] = qHTS assay to identify small molecule agonists of the estrogen receptor alpha (ER-alpha) signaling pathway in the presence of an antagonist - cell viability counter screen (AID 1259386);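 also: cells exposed to compounds for 22 h at 37 °C before the viability read; nearly all actives have a fitted effect of over 30% in size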; also: potency is read from the fitted curve at half-maximal effect; as to activity change, negative = cytotoxicity: series mostly up to about 92 µM
In short: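 ICI-182,780 at 10.0nM final accompanies the compound titration (15 concentrations, 22hr, 37C) on VM7Luc4E2 cells. The CellTiter-Fluor fluorescence readout runs in the same wells as the luciferase assay.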

[9] = target: Progesterone receptor (Homo sapiens) (UniProt P06401); test: qHTS assay to identify small molecule agonists of the progesterone receptor (PR) signaling pathway (AID 1346784; calls by dose curve; also: nearly all actives have a fitted effect of over 30% in size)
In short: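 PR-UAS-bla HEK 293T cells carrying a UAS-driven beta-lactamase reporter were seeded in medium with 2% charcoal-stripped FBS, preincubated 6 hr at 37C, then exposed to compounds in DMSO for 16 hr; agonism was read by LiveBLAzer B/G FRET fluorescence.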

[10] = qHTS assay to identify small molecule antagonists of the progesterone receptor (PR) signaling pathway - cell viability counter screen (AID 1346798); also: series mostly up to about 92 µM; nearly all actives have a fitted effect of over 50% in size
In short: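 PR-UAS-bla HEK293T cells in medium with 2% charcoal-stripped FBS were treated with compounds plus R5020 for 16 hr at 37C. Cell viability was then read by CellTiter-Glo luminescence after 30 min at room temperature in the same wells.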

[11] = qHTS assay to identify small molecule agonists of the progesterone receptor (PR) signaling pathway - cell viability counter screen (AID 1346799; calls by dose curve; also: nearly all actives have a fitted effect of over 45% in size; also: potency is read from the fitted curve at half-maximal effect)
In short: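 PR-UAS-bla HEK293T cells, 3,000 per well in medium with 2% charcoal-stripped FBS, were preincubated 6 hr at 37C, then exposed to compounds for 16 hr; viability was read as CellTiter-Glo luminescence after 30 min at room temperature.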

[12] = qHTS assay to identify small molecule antagonists of the TGF-beta/Smad signaling pathway - cell viability counter screen (AID 1346824); also: nearly all actives have a fitted effect of over 50% in size; also: potency is read from the fitted curve at half-maximal effect
In short: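 SBE-bla HEK 293T cells were plated overnight at 37 C, then given compounds in DMSO plus TGF-beta1 (added as 0.25 ng/mL solution) for 5 hr. After the bla read, CellTiter-Glo was added to the same wells and luminescence read after 30 min at room temperature.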

[13] = qHTS assay to identify small molecule agonists of the TGF-beta/Smad signaling pathway - cell viability counter screen (AID 1346829); also: nearly all actives have a fitted effect of over 45% in size; also: potency is read from the fitted curve at half-maximal effect; as to activity change, negative = cytotoxicity: top concentration of the series differs between compounds
In short: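 After overnight seating at 37 C and 5% CO2, reporter cells got compounds for 5 hr and FRET substrate for 2 hr; cell viability then came from CellTiter-Glo luminescence.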

[14] = qHTS assay to identify small molecule agonists of the TGF-beta/Smad signaling pathway (AID 1346859; active = well fitted activation curve with a large enough effect in the signal ratio in the repeat runs, not every such curve was filed as active; the % refers to the signal ratio; also: series mostly up to about 77 µM)
In short: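 HEK 293T cells stably carrying a beta-lactamase reporter driven by the Smad binding element were seeded overnight, exposed to DMSO-dissolved compounds for 5 hr at 37 C, 5% CO2, then loaded with FRET substrate for 2 hr at room temperature.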

[15] = target: Androgen receptor (Homo sapiens) (UniProt P10275); test: qHTS assay to identify small molecule agonists of the androgen receptor (AR) signaling pathway in the presence of an antagonist (AID 1259381; calls by dose curve; also: nearly all actives have a fitted effect of over 15% in size)
In short: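 Using human MDA-kb2 cells with an MMTV promoter–luciferase construct (AR and GR response elements), agonist activity is scored under 3.0uM nilutamide (final) co-treatment; 16hr incubation, 37C, luminescence readout via ONE-Glo.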

[16] = target: Thyrotropin-releasing hormone receptor (Homo sapiens) (UniProt P34981); test: qHTS assay to identify small molecule antagonists of the thyrotropin-releasing hormone receptor (TRHR) signaling pathway (AID 1346877; active = well fitted inhibition curve with a large enough effect in the repeat runs, not every such curve was filed as active; also: series mostly up to about 51 µM)
In short: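 Screening used HEK293 cells engineered with TRHR, with a brief 5 min room-temperature compound exposure preceding addition of TRH to 1 nM. The read-out was kinetic calcium-dye fluorescence, concentration-response from 15 doses in triplicate.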

[17] = target: Progesterone receptor (Homo sapiens) (UniProt P06401); test: qHTS assay to identify small molecule antagonists of the progesterone receptor (PR) signaling pathway (AID 1346795; active = well fitted inhibition curve with a large enough effect in the signal ratio in the repeat runs, not every such curve was filed as active; the % refers to the signal ratio)
In short: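 PR-UAS-bla HEK293T cells carrying a UAS-driven beta-lactamase reporter were plated in medium with 2% charcoal-stripped FBS and rested 6 hr at 37C. Compounds were added with 1 nM R5020 (final) for 16 hr, then FRET substrate loaded 2 hr at room temperature.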

[18] = target: Thyrotropin-releasing hormone receptor (Homo sapiens) (UniProt P34981); test: qHTS assay to identify small molecule agonists of the thyrotropin-releasing hormone receptor (TRHR) signaling pathway (AID 1346891; calls by dose curve; also: series mostly up to about 58 µM)
In short: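 TRHR-expressing HEK293 cells were plated 18 h at 37 °C/5% CO2, loaded with calcium dye 2 h at 37 °C, then given compound in DMSO; fluorescence was read kinetically for 3 min at 1 s intervals.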

Chain of Thyrotropin receptor (Homo sapiens) (P16473 whole entry, looked up): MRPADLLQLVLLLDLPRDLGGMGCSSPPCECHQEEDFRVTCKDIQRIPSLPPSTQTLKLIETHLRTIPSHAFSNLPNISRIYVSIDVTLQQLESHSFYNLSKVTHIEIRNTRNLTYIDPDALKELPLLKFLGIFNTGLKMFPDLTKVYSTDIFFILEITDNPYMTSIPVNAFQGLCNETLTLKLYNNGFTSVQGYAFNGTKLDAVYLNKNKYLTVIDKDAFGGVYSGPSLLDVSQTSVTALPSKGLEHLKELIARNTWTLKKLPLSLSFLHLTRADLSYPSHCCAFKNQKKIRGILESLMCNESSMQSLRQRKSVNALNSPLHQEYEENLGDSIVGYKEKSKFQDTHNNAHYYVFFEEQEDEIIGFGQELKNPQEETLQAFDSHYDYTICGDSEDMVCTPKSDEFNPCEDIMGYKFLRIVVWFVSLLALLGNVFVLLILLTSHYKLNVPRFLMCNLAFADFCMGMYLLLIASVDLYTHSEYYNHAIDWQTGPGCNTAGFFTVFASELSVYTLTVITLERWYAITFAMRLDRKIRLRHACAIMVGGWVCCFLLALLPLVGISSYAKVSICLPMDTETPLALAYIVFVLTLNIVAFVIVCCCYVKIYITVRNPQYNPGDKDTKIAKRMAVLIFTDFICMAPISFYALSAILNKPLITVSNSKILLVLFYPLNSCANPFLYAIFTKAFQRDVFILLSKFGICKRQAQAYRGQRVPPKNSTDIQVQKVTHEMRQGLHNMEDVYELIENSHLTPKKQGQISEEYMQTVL
Chain of Androgen receptor (Homo sapiens) (P10275 whole entry, looked up): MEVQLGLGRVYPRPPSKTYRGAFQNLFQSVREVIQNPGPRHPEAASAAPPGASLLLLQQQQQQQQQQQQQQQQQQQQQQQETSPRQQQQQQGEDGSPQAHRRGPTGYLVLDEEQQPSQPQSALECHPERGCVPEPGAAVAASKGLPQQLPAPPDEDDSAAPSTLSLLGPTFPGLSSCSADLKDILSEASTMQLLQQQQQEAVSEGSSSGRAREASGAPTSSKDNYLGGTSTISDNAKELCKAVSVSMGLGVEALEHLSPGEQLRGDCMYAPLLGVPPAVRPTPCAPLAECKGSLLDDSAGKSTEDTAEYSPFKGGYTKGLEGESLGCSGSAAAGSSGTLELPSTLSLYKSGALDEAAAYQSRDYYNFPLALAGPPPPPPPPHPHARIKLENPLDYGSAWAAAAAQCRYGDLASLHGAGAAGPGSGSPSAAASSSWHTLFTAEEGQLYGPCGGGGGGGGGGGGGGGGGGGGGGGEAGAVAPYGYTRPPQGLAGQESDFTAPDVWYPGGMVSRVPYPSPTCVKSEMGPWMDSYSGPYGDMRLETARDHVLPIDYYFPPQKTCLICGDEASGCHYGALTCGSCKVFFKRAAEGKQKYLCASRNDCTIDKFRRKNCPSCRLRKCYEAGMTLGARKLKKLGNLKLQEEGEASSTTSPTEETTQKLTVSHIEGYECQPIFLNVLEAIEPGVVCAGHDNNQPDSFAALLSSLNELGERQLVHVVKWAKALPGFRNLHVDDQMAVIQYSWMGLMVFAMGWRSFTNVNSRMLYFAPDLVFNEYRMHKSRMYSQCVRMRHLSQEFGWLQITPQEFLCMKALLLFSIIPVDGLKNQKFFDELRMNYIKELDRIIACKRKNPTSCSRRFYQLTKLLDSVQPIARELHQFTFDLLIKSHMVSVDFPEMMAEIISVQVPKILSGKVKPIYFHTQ
Chain of Estrogen receptor (Homo sapiens) (P03372 whole entry, looked up): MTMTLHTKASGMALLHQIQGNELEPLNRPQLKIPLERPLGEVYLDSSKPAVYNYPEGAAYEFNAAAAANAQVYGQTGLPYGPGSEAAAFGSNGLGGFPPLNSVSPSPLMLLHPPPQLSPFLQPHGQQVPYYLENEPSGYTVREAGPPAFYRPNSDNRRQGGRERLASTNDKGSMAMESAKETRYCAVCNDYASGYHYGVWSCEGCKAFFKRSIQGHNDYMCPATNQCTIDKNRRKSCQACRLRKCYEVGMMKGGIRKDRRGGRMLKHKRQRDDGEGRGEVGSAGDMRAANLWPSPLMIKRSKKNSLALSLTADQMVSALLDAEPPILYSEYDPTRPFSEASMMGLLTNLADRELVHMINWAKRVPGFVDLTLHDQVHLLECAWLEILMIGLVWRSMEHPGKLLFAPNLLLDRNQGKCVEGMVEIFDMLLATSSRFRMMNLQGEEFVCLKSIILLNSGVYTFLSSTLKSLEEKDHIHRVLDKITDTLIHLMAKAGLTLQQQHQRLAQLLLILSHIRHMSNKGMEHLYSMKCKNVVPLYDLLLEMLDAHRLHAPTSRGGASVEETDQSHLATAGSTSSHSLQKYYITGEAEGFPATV
Chain of Thyrotropin-releasing hormone receptor (Homo sapiens) (P34981 whole entry, looked up): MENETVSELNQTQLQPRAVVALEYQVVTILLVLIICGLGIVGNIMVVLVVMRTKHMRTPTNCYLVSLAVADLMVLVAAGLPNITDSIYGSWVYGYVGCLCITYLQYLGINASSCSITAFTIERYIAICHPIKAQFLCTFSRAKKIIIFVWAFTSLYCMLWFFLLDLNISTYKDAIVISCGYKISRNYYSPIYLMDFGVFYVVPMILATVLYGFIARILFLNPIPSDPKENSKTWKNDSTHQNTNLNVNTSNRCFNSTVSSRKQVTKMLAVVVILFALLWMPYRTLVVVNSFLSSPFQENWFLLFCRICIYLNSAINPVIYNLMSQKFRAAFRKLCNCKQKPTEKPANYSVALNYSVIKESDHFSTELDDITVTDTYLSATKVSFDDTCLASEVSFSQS
Chain of Progesterone receptor (Homo sapiens) (P06401 whole entry, looked up): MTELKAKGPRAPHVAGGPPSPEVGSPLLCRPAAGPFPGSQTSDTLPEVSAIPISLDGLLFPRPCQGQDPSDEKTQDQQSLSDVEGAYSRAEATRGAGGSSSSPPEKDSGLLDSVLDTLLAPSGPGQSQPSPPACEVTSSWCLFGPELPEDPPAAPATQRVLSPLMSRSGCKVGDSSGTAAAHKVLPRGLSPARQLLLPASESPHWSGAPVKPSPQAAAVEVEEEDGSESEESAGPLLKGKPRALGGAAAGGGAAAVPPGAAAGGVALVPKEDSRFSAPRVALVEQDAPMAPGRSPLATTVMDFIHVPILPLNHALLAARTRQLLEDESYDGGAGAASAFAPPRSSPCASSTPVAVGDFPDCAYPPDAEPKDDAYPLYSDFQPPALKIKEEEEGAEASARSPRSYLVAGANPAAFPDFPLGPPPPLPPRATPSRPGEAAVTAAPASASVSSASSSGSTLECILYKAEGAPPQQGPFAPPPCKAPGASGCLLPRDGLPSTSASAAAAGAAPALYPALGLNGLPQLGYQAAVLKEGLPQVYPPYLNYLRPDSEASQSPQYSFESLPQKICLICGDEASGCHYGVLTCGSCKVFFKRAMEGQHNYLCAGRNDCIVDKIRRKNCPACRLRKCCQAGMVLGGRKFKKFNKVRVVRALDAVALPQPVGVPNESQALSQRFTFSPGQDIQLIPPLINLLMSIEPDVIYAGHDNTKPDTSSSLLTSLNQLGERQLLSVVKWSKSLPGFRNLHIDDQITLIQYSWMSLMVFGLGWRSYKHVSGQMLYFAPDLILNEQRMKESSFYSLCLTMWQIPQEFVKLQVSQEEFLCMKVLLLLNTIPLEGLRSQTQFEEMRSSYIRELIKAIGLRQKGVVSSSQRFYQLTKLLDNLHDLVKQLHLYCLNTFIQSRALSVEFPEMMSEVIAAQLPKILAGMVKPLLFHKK

| Compound | Potency [1] | Potency [2] | Potency [3] | Potency [4] | Potency [5] | Potency [6] | Potency [7] | Potency [8] | Potency [9] | Potency [10] | Potency [11] | Potency [12] | Potency [13] | outcome [14] | Potency [15] | Potency [16] | Potency [17] | Potency [18] | activity change, negative = inhibition [17] | activity change, negative = cytotoxicity [11] |
| --- | --- | --- | --- | --- | --- | --- | --- | --- | --- | --- | --- | --- | --- | --- | --- | --- | --- | --- | --- | --- |
| CCn1cc(C(=O)O)c(=O)c2cc(F)c(N3CCNC(C)C3)c(F)c21 (stereo unspecified) | inactive | inactive | inactive | inactive | inactive | inactive | inactive | inactive | inactive | inactive | inactive | inactive | inactive | inactive | – | – | – | – | – | – |
| CC1=CC(=O)c2ccccc2C1=O | 24.3 µM (active) and 16.8 µM (active) | 43.3 µM (active) | 24.3 µM (active) and 26.6 µM (active) | 24.3 µM (active) | inactive | – | – | 38.6 µM (active) and inactive | inactive | inactive | inactive | 49 µM (active) | 54.9 µM (active) | inactive | inactive | inactive | – | – | – | – |
| CCN1CCCC1CNC(=O)c1cc(S(=O)(=O)CC)c(N)cc1OC (stereo unspecified) | inactive | inactive | inactive | inactive | inactive | inactive | – | inactive | inactive | inactive | inactive | inactive | inactive | inactive | – | inactive | inactive | – | – | – |
| NC(N)=Nc1nc(CSCC/C(N)=N/S(N)(=O)=O)cs1 | inactive | inactive | inactive | inactive | inactive | – | – | inactive | inactive | inactive | inactive | inactive | inactive | inactive | – | – | – | – | – | – |
| NCCCCCC(=O)O | inactive | inactive | inactive | inactive | inactive | inactive | inactive | inactive | inactive | inactive | inactive | inactive | inactive | inactive | – | inactive | – | – | – | – |
| Cc1ccc(-c2cc(C(F)(F)F)nn2-c2ccc(S(N)(=O)=O)cc2)cc1 | 21.6 µM (active) and 13.7 µM (active) and inactive | inactive | 60.9 µM (active) and 34.4 µM (active) and inactive | 61.1 µM (active) and inactive | inactive | inactive | – | inactive | inactive | inactive | 76.6 µM (active) and inactive | inactive | inactive | inactive | inactive | inactive | – | inactive | – | – |
| O=S(=O)(O)c1ccc2nc(-c3ccccc3)[nH]c2c1 | inactive | inactive | 23.2 µM (active) | 32.7 µM (active) | – | inactive | inactive | inactive | inactive | – | 32.7 µM (active) and 8.41 µM (active) | – | – | inactive | – | inactive | inactive | – | – | – |
| O=C(O)c1cn(-c2ccc(F)cc2)c2cc(N3CCNCC3)c(F)cc2c1=O | inactive | inactive | inactive | inactive | – | inactive | inactive | inactive | inactive | inactive | – | inactive | inactive | inactive | – | – | – | – | 13.8% [at 18.9 µM] (inactive) | 10.6% [at 19 µM] (inactive) |
| O=C(O)c1cccc(C(=O)O)c1 | inactive | inactive | inactive | inactive | inactive | inactive | – | inactive | inactive | inactive | inactive | inactive | inactive | inactive | – | inactive | – | – | – | – |
| NC(N)=NC(=O)Cc1c(Cl)cccc1Cl | inactive | inactive | inactive | inactive | – | inactive | inactive | inactive | inactive | inactive | inactive | inactive | inactive | inactive | – | inactive | inactive | inactive | – | – |
| O=C(O)CP(=O)(O)O | inactive | inactive | inactive | inactive | inactive | inactive | inactive | inactive | inactive | inactive | inactive | inactive | inactive | inactive | – | – | inactive | – | – | – |
| COc1ccc(COC(C)=O)cc1 | inactive | inactive | inactive | inactive | – | inactive | inactive | inactive | inactive | inactive | inactive | inactive | inactive | inactive | – | – | – | – | – | – |
| CC(=O)O[C@]1(C(C)=O)CC[C@H]2[C@@H]3C[C@H](C)C4=CC(=O)CC[C@]4(C)[C@H]3CC[C@@]21C | 19.3 µM (active) | inactive | inactive | inactive | inactive | inactive | inactive | inactive | – | – | – | inactive | inactive | – | – | – | inactive | – | – | – |
| CCC(C)(Oc1ccc(C2(c3ccc(OC(C)(CC)C(=O)O)cc3)CCCCC2)cc1)C(=O)O (stereo unspecified) | inactive | inactive | inactive | inactive | inactive | inactive | – | inactive | inactive | inactive | inactive | inactive | inactive | inactive | inactive | – | inactive | – | – | – |
